From PubChem BioAssay (Tox21)
Values without a mark were called inactive. Inconclusive results are not listed. A call without a number means that no potency is given here. Activity calls are given as the source filed them. Unless noted, the call rests on the fitted dose curve.

How the values were obtained:
[1] = Nuclear factor erythroid 2-related factor 2/antioxidant responsive element (Nrf2/ARE) small molecule agonists: qHTS cell viability counter screen in human keratinocytes (AID 1919968; active means well fitted curve in the direction sought with a large enough effect in the repeat runs; an effect the other way counts as inactive or inconclusive; further: nearly all actives have a fitted effect of over 55% in size; further: potency means the concentration at half of the fitted maximal effect)
How it was run: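 Cells of the KeratinoSens line were plated at 1,500 per well and left for 5 h before compound transfer from DMSO stocks. After a 23 h incubation (37 C, 5% CO2), CellTiter-Fluor was added. Signal was taken as fluorescence intensity 1 h later.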

[2] = Nuclear factor erythroid 2-related factor 2/antioxidant responsive element (Nrf2/ARE) small molecule agonists: luciferase reporter gene qHTS assay in human keratinocytes (AID 1919969); further: nearly all actives have a fitted effect of over 35% in size; further: potency means the concentration at half of the fitted maximal effect
[3] = target: Gonadotropin-releasing hormone receptor (Homo sapiens) (UniProt P30968); assay: Human gonadotropin-releasing hormone receptor (GnRHR) small molecule agonists, calcium flux assay in GnRHR-HEK293 cells (AID 1920063); further: nearly all actives have a fitted effect of over 35% in size
How it was run: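 Compounds dissolved in DMSO are pin-transferred onto dye-loaded GnRHR-HEK293 cells, which were seeded 18 h before at 37 C/5% CO2. Calcium signal is read as fluorescence intensity at 1 s intervals for 3 min.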

[4] = target: KiSS-1 receptor (Homo sapiens) (UniProt Q969F8); assay: Human kisspeptin (KISS1R) small molecule agonists, calcium flux assay in KISS1R-HEK293 cells (AID 1920064; active means well fitted curve in the direction sought with a large enough effect in the repeat runs; an effect the other way counts as inactive or inconclusive)
How it was run: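 Cell line: HEK293, stable human KISS1R. Dye loading 1 h at 37 C after 18 h culture. Read: kinetic fluorescence, 480/540 nm, 3 min at 1 s intervals.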

[5] = G protein-coupled receptor (GPCR) small molecule agonists, calcium flux assay: HEK293 wild type cell line counter screen (AID 1920065)
How it was run: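 Tox21 10K compounds, 15 concentrations each in triplicate, pin-transferred in DMSO onto dye-loaded cells; kinetic read at 480/540 nm for 3 min, 1 s intervals.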

[6] = p53 small molecule agonists, cell-based qHTS assay with rat liver microsomes (AID 1963578)
How it was run: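 Agonist mode in p53RE-bla reporter cells, with compounds co-incubated 16 h at 37 C alongside 0.5 mg/mL rat liver microsomes and 0.5 mg/mL NADPH (final), followed by a 2 h LiveBLAzer detection step.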

[7] = p53 small molecule agonists, cell-based qHTS assay with human liver microsomes: qHTS cell viability counter screen (AID 1963579); further: nearly all actives have a fitted effect of over 45% in size; further: potency means the concentration at half of the fitted maximal effect
How it was run: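 Metabolically activated exposure: compounds, human liver microsomes and NADPH (0.5 mg/mL final apiece) were added to p53RE-bla cells seeded 5 h earlier, left 16 h at 37 C, and then assessed for viability by CellTiter-Glo luminescence.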

[8] = p53 small molecule agonists, cell-based qHTS assay with rat liver microsomes: qHTS cell viability counter screen (AID 1963580); further: nearly all actives have a fitted effect of over 45% in size; further: potency means the concentration at half of the fitted maximal effect
How it was run: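 Cytotoxicity counter screen: intracellular ATP measured by CellTiter-Glo luminescence in the same wells as the beta-lactamase reporter read, on HCT-116 p53RE-bla cells exposed 16 h at 37 C to compounds with rat liver microsomes and NADPH, each 0.5 mg/mL final.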

[9] = p53 small molecule agonists, cell-based qHTS assay: qHTS cell viability counter screen (AID 1963581); further: nearly all actives have a fitted effect of over 45% in size; further: potency means the concentration at half of the fitted maximal effect
How it was run: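 ATP content measured by luminescence in HCT-116 p53RE-bla cells treated 16 h at 37 C, same wells as the reporter screen.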

[10] = p53 small molecule agonists, cell-based qHTS assay (AID 1963582; active means well fitted activation curve with a large enough effect in the signal ratio in the repeat runs, not every such curve was filed as active; the % refers to the signal ratio)
How it was run: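 16 h compound exposure (37 C) of p53 response element–bla cells, preceded by 5 h recovery at 37 C/5% CO2; read-out via LiveBLAzer B/G FRET substrate, 2 h RT, fluorescence intensity.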

[11] = target: 5-hydroxytryptamine receptor 2A (Homo sapiens) (UniProt P28223); assay: 5-hydroxytryptamine receptor 2A (HTR2A) small molecule antagonists, cell-based qHTS assay (AID 1963586); further: nearly all actives have a fitted effect of over 45% in size; further: potency means the concentration at half of the fitted maximal effect
How it was run: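 CHO cells stably expressing human HTR2A were plated for 18 h at 37 C, then loaded with calcium dye for 1 h. Compounds were preincubated 5 min at room temperature before DOI (4 nM solution) was added. Kinetic fluorescence was read for 3 min.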

[12] = target: 5-hydroxytryptamine receptor 2A (Homo sapiens) (UniProt P28223); assay: 5-hydroxytryptamine receptor 2A (HTR2A) small molecule agonists, cell-based qHTS assay (AID 1963587); further: nearly all actives have a fitted effect of over 30% in size
How it was run: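 CHO cells stably expressing human HTR2A, plated 18 h, loaded with calcium dye 1 h at 37 C. Agonist mode: compounds added and intracellular calcium fluorescence recorded kinetically for 2 min at 1 sec intervals.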

[13] = target: Muscarinic acetylcholine receptor M1 (Homo sapiens) (UniProt P11229); assay: Cholinergic receptor muscarinic 1 (CHRM1) small molecule antagonists, cell-based qHTS assay (AID 1963588); further: nearly all actives have a fitted effect of over 40% in size; further: potency means the concentration at half of the fitted maximal effect
How it was run: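 Compounds were tested at 15 concentrations in three independent runs. Dye-loaded CHRM1-CHO cells were exposed 5 min at room temperature before stimulation by acetylcholine added at 50nM. Intracellular calcium was read kinetically on FDSS for 3 min.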

[14] = target: Muscarinic acetylcholine receptor M1 (Homo sapiens) (UniProt P11229); assay: Cholinergic receptor muscarinic 1 (CHRM1) small molecule agonists, cell-based qHTS assay (AID 1963589); further: nearly all actives have a fitted effect of over 35% in size
How it was run: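 Homogeneous fluorescence calcium flux, agonist mode. Human M1-expressing CHO cells; compound dosed at 15 concentrations, three independent runs; signal sampled every 1 sec.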

[15] = cAMP Responsive Elements (CRE) small molecule agonists, cell-based qHTS assay (AID 1963590)
How it was run: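 HEK 293T cells stably bearing CRE-bla were plated at 2,000 cells per well and rested 18 h. Compounds, positive controls or DMSO were added for 3 h at 37 C. LiveBLAzer B/G substrate was then loaded for 2 h at room temperature.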

[16] = target: Beta-2 adrenergic receptor (Homo sapiens) (UniProt P07550); assay: Adrenergic beta2 receptor (ADRB2) small molecule antagonists, cell-based qHTS assay (AID 1963592); further: series mostly up to about 92 µM; nearly all actives have a fitted effect of over 50% in size
How it was run: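 Assay format: CHO-ADRB2 cells, 18-20hr seeding at 37C/5% CO2, then compound plus 1nM isoproterenol agonist mix for 0.5hr RT. Homogeneous time-resolved fluorescence cAMP detection after 1hr, expressed as 665/615 nm ratio.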

[17] = target: D(2) dopamine receptor (Homo sapiens) (UniProt P14416); assay: Dopamine D2 receptor (DRD2) small molecule agonists, cell-based qHTS assay (AID 1963594); further: nearly all actives have a fitted effect of over 35% in size
How it was run: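 HEK293 cells stably expressing human DRD2, pre-treated with PDE inhibitor Ro20-1724 (0.1 mM final) and compound 10 min at room temperature, then stimulated with NKH477 (200nM […]) for 30 min. cAMP read by HTRF (665/620 nm).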

[18] = target: D(2) dopamine receptor (Homo sapiens) (UniProt P14416); assay: Dopamine D2 receptor (DRD2) small molecule antagonists, cell-based qHTS assay (AID 1963595; active means well fitted inhibition curve with a large enough effect in the signal ratio in the repeat runs, with a control signal flat; the % refers to the signal ratio)
How it was run: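 In this cell-based antagonist screen, compounds act for 10 min at room temperature before a 30 min challenge with 12 nM quinpirole and 200 nM NKH477. cAMP is quantified by HTRF competition in DRD2-HEK293 cells containing 0.1 mM Ro20-1724.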

[19] = cAMP Responsive Elements (CRE) small molecule antagonists, cell-based qHTS assay (AID 1963591; active means well fitted inhibition curve with a large enough effect in the signal ratio in the repeat runs, not every such curve was filed as active; the % refers to the signal ratio)
How it was run: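 First, CRE-bla HEK293T cells settled 18 h at 37 C. Next, compound and 0.25 uM final NKH477 were applied for 3 h. Last, LiveBLAzer B/G substrate was loaded for 2 h at room temperature.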

[20] = target: Beta-2 adrenergic receptor (Homo sapiens) (UniProt P07550); assay: Adrenergic beta2 receptor (ADRB2) small molecule agonists, cell-based qHTS assay (AID 1963593);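 further: CHO cells stably overexpressing human ADRB2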
How it was run: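 CHO cells stably over-expressing ADRB2 were plated overnight at 37C, then dosed with compounds plus a stimulation mix containing 100uM IBMX and 25uM Ro-20-1724 for 0.5hr at room temperature. cAMP was measured by HTRF competition, 1hr.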

Chain of Beta-2 adrenergic receptor (Homo sapiens) (P07550 whole entry, looked up): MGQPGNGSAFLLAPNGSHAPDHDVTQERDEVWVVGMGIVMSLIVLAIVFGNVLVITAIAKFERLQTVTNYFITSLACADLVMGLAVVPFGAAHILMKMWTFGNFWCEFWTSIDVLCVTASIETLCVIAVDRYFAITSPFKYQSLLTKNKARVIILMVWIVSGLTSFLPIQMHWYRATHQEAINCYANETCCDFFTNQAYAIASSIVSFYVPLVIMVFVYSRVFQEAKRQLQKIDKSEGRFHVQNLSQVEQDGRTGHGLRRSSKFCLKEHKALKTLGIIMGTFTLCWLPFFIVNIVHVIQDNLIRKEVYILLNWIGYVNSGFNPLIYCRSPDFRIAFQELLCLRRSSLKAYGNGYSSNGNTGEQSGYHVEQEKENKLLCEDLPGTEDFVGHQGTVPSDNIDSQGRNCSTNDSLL
Chain of Muscarinic acetylcholine receptor M1 (Homo sapiens) (P11229 whole entry, looked up): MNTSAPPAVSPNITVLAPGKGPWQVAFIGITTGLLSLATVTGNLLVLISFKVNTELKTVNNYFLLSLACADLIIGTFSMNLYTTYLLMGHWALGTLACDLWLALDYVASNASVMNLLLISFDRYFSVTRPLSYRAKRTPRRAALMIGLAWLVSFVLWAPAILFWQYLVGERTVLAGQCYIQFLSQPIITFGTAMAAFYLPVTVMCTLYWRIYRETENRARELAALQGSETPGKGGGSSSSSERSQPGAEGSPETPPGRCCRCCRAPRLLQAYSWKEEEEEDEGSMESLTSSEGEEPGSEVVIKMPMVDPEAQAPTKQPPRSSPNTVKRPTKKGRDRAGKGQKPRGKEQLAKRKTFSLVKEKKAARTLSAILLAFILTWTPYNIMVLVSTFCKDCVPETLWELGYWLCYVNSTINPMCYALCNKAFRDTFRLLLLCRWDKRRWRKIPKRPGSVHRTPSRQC
Chain of Gonadotropin-releasing hormone receptor (Homo sapiens) (P30968 whole entry, looked up): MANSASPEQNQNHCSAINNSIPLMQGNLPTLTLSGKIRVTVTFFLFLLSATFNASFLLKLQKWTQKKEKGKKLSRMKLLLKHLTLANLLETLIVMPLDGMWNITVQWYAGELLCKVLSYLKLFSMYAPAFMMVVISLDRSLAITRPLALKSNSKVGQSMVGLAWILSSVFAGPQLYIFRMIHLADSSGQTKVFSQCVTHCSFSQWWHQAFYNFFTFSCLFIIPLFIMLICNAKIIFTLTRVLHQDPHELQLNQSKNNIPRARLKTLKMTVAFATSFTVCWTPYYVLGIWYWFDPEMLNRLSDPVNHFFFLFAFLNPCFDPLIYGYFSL
Chain of KiSS-1 receptor (Homo sapiens) (Q969F8 whole entry, looked up): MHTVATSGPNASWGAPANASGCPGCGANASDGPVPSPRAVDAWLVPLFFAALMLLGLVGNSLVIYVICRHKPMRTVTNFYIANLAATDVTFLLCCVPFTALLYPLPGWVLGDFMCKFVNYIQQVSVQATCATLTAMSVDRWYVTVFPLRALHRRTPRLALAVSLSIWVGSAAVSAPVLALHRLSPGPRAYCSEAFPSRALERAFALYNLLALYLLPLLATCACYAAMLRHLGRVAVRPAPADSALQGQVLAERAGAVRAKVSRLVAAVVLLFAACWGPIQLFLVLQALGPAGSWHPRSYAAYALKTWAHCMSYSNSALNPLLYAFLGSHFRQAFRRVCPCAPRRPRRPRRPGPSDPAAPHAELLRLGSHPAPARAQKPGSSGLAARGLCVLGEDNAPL
Chain of D(2) dopamine receptor (Homo sapiens) (P14416 whole entry, looked up): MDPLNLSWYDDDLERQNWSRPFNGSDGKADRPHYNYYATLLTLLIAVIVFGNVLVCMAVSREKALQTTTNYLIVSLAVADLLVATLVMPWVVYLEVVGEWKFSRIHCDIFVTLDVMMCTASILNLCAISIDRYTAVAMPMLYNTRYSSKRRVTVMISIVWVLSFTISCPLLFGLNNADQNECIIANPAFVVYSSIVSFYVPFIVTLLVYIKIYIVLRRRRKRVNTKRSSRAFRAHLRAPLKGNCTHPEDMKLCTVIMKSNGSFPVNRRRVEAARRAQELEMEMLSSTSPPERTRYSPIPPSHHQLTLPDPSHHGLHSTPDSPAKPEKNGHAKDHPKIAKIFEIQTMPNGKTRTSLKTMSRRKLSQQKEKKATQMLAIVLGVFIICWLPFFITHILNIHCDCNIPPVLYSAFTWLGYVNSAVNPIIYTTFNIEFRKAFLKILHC
Chain of 5-hydroxytryptamine receptor 2A (Homo sapiens) (P28223 whole entry, looked up): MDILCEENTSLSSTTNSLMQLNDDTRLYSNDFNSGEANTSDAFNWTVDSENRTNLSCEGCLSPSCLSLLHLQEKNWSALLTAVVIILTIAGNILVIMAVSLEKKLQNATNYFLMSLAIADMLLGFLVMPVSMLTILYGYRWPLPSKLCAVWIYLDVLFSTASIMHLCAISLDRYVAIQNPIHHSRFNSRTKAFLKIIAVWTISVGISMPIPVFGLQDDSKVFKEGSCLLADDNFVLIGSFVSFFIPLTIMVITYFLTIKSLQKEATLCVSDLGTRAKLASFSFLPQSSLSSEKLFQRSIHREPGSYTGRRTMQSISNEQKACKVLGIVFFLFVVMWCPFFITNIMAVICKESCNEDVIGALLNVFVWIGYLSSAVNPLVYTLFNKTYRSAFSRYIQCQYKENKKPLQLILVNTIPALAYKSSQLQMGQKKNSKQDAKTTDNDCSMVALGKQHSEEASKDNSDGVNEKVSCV

Structure (SMILES)	Potency [1]	Potency [2]	Potency [3]	Potency [4]	Potency [5]	Potency [6]	Potency [7]	Potency [8]	Potency [9]	Potency [10]	Potency [11]	Potency [12]	Potency [13]	Potency [14]	Potency [15]	Potency [16]	Potency [17]	Potency [18]	Potency [19]	Potency [20]
COc1cc(C(=O)OCCCN2CCCN(CCCOC(=O)c3cc(OC)c(OC)c(OC)c3)CC2)cc(OC)c1OC	inactive	inactive	inactive	inactive	inactive	inactive	inactive	inactive	inactive	inactive	inactive	inactive	7.29 µM (active)	inactive	inactive	inactive	inactive	inactive		
CCC[Si](OC)(OC)OC	inactive	inactive	inactive	inactive	inactive	inactive	inactive	inactive	inactive	inactive	inactive	inactive	inactive	inactive	inactive	inactive	inactive	inactive	inactive	
CC/C=C\CCOC(C)OCC (stereo not given)	inactive	inactive	inactive	inactive	inactive	inactive	inactive	inactive	inactive	inactive			inactive	inactive	inactive	inactive	inactive	inactive	inactive	
O=C1OC(=O)c2cc(Oc3ccc4c(c3)C(=O)OC4=O)ccc21	inactive	inactive	inactive	inactive	inactive	inactive	inactive	inactive	inactive	inactive	inactive	inactive	inactive	inactive	inactive	inactive	inactive	inactive	inactive	
CC(=O)OCC(=O)[C@@]1(O)[C@H](OC(C)=O)C[C@H]2[C@@H]3CCC4=CC(=O)C=C[C@]4(C)[C@@]3(F)[C@@H](O)C[C@@]21C	inactive	inactive	inactive	inactive	inactive	inactive	inactive	inactive		inactive		inactive	inactive	inactive	inactive	inactive	inactive	inactive	inactive	
CN(C)c1ccc(C2(c3ccc(N(C)C)cc3)OC(=O)c3cc(N(C)C)ccc32)cc1	inactive	inactive	inactive	inactive	inactive	inactive	18.2 µM (active)	inactive	inactive		inactive			inactive	inactive	inactive	inactive	inactive		
Cc1c(-c2cccnc2)c2ccccc2n1CCCCC(=O)O	inactive	inactive	inactive	inactive	inactive	inactive	inactive	inactive		inactive	inactive	inactive	inactive	inactive		inactive	inactive			
CN(C)c1ccc(N=NS(=O)(=O)O)cc1	inactive	25.6 µM (active)	inactive	inactive	inactive	inactive	inactive	inactive	inactive		inactive		inactive	inactive			inactive			
Fc1ccc(C(c2ccc(F)cc2)N2CCNCC2)cc1	inactive	inactive	inactive	inactive	inactive	inactive	inactive	inactive		inactive		inactive	2.9 µM (active)	inactive	inactive	inactive	inactive	inactive	inactive	
O=C(O)C1(C(=O)Nc2ccc(Cl)cc2Cl)CC1	inactive	inactive	inactive	inactive	inactive	inactive	inactive	inactive	inactive		33.4 µM (active)	inactive	inactive	inactive		inactive	inactive	inactive		
CCC[C@@H]1C[C@@H](C(=O)N[C@@H]([C@H]2O[C@H](SC)[C@H](O)[C@@H](O)[C@H]2O)[C@@H](C)O)N(C)C1	inactive	inactive	inactive	inactive	inactive	inactive	inactive	inactive	inactive	inactive						inactive	inactive	inactive	inactive	inactive
O=C(O)COC(=O)Cc1ccccc1Nc1c(Cl)cccc1Cl	inactive	inactive	inactive	inactive	inactive	inactive	inactive	inactive	inactive						inactive	inactive	inactive	inactive	inactive	inactive
Oc1ccc2c(c1)-c1ccccc1C2	inactive	inactive	inactive	inactive	inactive	inactive	inactive	inactive		inactive	inactive	inactive	inactive	inactive	inactive	inactive	inactive	inactive		
CC1(C)[C@@H](OC(=O)CCC(=O)O)CC[C@]2(C)[C@H]3C(=O)C=C4[C@@H]5C[C@@](C)(C(=O)O)CC[C@]5(C)CC[C@@]4(C)[C@]3(C)CC[C@@H]12	inactive	inactive	inactive	inactive	inactive	inactive	inactive	inactive			inactive	inactive	inactive	inactive	inactive	inactive	inactive	inactive	inactive	
CCN=C1C=CC(=C(c2ccc(N(CC)CC)cc2)c2ccc(N(CC)CC)cc2)c2ccccc21	19.2 µM (active)	inactive	inactive	inactive	inactive	inactive	22.8 µM (active)	40.5 µM (active)	36.1 µM (active)		inactive	inactive	inactive	inactive						
CCCNC(C)C(=O)Nc1c(C)csc1C(=O)OC (stereo not given)	inactive	inactive	inactive	inactive	inactive	inactive	inactive	inactive		inactive	inactive	inactive	inactive	inactive	inactive	inactive			inactive	inactive
